According to ChEMBL document CHEMBL3988442, “University of Dundee, Small-Polar-MMV Screening Library” (2021):
For some of these results: Entries with a potency or affinity are not part of this list.

Key:
Set-up in all cases: scale not given: direction of the effect not stated beside the values
[1] = molecular target: Protein translocase subunit SecA (Escherichia coli (strain K12)) (UniProt P10408); test: Assay to Identify E. coli SecA ATPase Inhibitors; type: functional; settings: 30 µM
[2] = molecular target: T1, Ubiquitin-activating enzyme e1, putative (Leishmania donovani (strain BPK282A1)) (UniProt E9BSI1); test: Leishmania donovani Ubiquitin Activating Enzyme (LdE1); type: functional; settings: 30 µM
T1 sequence (whole entry): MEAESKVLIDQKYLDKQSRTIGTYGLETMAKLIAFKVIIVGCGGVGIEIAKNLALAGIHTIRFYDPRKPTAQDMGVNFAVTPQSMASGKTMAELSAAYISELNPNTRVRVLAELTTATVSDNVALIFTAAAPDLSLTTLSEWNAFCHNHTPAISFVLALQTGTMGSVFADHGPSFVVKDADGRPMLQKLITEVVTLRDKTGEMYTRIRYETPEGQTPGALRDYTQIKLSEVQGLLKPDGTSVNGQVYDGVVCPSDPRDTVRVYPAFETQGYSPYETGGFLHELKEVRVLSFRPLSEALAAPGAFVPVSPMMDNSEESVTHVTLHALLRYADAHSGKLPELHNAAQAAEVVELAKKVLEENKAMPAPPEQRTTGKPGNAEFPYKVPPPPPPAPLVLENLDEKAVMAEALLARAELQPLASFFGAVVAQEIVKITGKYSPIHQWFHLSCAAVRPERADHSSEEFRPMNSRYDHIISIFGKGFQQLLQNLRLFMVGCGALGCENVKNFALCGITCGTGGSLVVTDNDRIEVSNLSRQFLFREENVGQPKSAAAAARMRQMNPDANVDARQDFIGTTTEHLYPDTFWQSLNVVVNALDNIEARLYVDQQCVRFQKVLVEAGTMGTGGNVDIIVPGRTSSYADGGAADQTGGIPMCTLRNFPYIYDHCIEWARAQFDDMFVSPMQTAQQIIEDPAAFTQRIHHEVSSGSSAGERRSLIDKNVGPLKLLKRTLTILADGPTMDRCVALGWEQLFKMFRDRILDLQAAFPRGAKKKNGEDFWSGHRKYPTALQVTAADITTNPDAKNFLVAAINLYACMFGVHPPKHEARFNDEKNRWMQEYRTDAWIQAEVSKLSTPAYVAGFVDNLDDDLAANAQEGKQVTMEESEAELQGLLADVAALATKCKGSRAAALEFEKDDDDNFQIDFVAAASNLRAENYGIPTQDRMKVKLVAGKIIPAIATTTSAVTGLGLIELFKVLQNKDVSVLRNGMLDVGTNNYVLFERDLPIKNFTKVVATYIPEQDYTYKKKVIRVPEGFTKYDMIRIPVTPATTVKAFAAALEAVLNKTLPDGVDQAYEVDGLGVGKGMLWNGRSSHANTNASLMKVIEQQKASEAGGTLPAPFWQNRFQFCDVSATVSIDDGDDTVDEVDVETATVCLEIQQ

[3] = molecular target: AMP-activated protein kinase, AMPK (Homo sapiens) (UniProt P54646+O43741+P54619+Q9UGJ0+Q9Y478+Q13131+Q9UGI9); test: AMP-dependent Kinase enzyme assay. An in vitro enzyme assay that detects ADP turnover that is directly proportional to AMPK activity. This uses naive AMPK that is activated during the assay with MK-8722; type: functional; settings: 30 µM
[4] = molecular target: Sialic acid-binding Ig-like lectin 9 (Homo sapiens) (UniProt Q9Y336); test: Hs-Siglec9 ALPHAscreen SOP 20170721; settings: 10 µM
Trypanosoma cruzi = test: Trypanosoma cruzi phosphomannomutase and mannose-1-phosphate guanylyltransferase assay; type: functional; settings: 10 µM
[5] = molecular target: T2, Arginase-2, mitochondrial (Homo sapiens) (UniProt P78540); test: in vitro enzyme assay to detect the production of urea directly proportional to the activity of Arginase II; type: functional; settings: 33.3 µM; note: in the data most compounds retested in dose-response had high values
T2 sequence (whole entry): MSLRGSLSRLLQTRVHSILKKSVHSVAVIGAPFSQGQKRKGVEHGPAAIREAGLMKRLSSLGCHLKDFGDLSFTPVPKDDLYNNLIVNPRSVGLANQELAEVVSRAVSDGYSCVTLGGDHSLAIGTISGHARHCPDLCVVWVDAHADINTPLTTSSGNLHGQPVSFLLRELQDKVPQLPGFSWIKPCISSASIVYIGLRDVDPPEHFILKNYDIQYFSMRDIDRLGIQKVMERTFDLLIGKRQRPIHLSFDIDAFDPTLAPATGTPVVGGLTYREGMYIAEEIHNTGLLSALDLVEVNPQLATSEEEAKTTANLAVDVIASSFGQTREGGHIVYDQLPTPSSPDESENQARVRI

[6] = molecular target: T3, Proteasome subunit beta (Trypanosoma cruzi) (UniProt O96673); test: Trypanosoma cruzi proteasome chymotrypsin-like activity (TcProtChymo) assay.; note: in the data most compounds retested in dose-response had high values; type: functional; settings: 9.37 µM
T3 sequence (whole entry): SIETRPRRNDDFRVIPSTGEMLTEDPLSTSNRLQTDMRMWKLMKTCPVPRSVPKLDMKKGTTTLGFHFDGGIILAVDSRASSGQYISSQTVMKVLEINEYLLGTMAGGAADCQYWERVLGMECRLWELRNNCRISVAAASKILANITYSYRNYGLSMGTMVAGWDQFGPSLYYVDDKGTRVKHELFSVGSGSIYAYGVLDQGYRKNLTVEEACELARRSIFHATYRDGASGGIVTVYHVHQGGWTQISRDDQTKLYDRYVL

Homo sapiens = organism: Homo sapiens; test: To identify inhibition of the IFN signalling (Jak-Stat) pathway via expression of an eGFP reporter gene under the control of an IFN-stimulated response element (ISRE) containing MxA promoter.; type: functional; settings: 30 µM
[7] = molecular target: T4, Tyrosyl-tRNA synthetase, putative (Trypanosoma cruzi (strain CL Brener)) (UniProt Q4DSP6); test: Trypanosoma cruzi tyrosyl tRNA synthetase (TcYRS) _High Tyrosine SOP; type: functional; settings: 30 µM; note: in the data most compounds retested in dose-response had high values
T4 sequence (whole entry): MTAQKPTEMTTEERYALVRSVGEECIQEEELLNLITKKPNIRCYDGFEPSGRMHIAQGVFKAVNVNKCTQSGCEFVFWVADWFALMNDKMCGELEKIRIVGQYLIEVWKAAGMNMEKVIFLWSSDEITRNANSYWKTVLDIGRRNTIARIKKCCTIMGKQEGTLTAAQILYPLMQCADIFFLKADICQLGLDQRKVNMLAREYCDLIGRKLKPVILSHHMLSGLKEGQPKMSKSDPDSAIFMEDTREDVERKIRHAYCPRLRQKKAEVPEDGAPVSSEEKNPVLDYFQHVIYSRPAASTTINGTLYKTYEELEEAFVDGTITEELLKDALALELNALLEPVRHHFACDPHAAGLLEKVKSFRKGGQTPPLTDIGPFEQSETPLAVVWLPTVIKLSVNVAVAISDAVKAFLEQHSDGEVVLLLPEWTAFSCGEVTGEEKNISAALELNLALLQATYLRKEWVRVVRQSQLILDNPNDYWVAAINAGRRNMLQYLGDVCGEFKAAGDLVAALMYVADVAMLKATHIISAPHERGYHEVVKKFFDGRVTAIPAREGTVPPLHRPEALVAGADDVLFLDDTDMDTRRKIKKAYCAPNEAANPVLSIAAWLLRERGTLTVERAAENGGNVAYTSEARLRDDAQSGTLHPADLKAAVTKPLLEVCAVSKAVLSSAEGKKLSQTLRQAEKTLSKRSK

[8] = molecular target: T4, Tyrosyl-tRNA synthetase, putative (Trypanosoma cruzi (strain CL Brener)); test: Trypanosoma cruzi tyrosyl tRNA synthetase (TcYRS) SOP; type: functional; settings: 30 µM
[9] = molecular target: Chromo domain-containing protein 1 (Saccharomyces cerevisiae (strain ATCC 204508 / S288c) (Baker's yeast)) (UniProt P32657); test: ScCHD-1 Enzyme Inhibition Assay; type: functional; settings: 30 µM; note: in the data most compounds retested in dose-response had high values
Sequence of Chromo domain-containing protein 1 (Saccharomyces cerevisiae (strain ATCC 204508 / S288c) (Baker's yeast)) (P32657 whole entry, the tested form may be a part): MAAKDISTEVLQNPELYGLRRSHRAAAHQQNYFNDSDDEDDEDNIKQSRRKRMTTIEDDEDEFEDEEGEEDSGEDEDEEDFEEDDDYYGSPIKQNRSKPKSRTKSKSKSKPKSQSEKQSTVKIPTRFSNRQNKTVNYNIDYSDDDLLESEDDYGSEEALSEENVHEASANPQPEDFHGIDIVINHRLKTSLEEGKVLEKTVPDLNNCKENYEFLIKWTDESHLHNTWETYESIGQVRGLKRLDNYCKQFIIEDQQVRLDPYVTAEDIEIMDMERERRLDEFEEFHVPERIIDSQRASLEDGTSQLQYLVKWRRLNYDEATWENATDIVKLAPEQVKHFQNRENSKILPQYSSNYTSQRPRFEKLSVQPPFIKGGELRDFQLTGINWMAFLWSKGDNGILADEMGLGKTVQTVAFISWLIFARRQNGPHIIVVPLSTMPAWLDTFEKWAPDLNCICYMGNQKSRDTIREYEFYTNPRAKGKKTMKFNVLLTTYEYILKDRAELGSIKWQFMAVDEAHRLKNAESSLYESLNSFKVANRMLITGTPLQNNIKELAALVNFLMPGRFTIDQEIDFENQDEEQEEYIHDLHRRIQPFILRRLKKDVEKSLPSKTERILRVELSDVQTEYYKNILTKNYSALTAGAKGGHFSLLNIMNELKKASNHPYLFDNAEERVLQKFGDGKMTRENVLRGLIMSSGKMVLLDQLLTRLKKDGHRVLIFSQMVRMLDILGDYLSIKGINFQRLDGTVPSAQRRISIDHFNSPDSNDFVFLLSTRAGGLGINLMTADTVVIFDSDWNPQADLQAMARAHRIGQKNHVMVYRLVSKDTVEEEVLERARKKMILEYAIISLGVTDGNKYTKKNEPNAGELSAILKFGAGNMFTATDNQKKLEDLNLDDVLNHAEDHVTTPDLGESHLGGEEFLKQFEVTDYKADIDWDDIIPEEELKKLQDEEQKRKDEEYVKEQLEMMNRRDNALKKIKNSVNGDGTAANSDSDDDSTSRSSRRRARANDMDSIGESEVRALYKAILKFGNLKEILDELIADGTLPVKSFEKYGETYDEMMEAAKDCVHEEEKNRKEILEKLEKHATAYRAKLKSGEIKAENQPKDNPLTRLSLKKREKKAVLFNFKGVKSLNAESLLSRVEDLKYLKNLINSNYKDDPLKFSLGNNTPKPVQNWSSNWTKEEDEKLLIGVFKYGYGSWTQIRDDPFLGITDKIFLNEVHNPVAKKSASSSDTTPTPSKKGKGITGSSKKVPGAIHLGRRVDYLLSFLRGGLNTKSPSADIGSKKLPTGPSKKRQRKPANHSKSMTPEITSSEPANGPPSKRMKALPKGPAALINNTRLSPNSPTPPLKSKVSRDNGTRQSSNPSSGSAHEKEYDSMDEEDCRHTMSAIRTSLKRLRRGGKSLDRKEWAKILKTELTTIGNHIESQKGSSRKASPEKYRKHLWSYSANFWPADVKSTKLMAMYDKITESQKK

Sequence of Protein translocase subunit SecA (Escherichia coli (strain K12)) (P10408 whole entry): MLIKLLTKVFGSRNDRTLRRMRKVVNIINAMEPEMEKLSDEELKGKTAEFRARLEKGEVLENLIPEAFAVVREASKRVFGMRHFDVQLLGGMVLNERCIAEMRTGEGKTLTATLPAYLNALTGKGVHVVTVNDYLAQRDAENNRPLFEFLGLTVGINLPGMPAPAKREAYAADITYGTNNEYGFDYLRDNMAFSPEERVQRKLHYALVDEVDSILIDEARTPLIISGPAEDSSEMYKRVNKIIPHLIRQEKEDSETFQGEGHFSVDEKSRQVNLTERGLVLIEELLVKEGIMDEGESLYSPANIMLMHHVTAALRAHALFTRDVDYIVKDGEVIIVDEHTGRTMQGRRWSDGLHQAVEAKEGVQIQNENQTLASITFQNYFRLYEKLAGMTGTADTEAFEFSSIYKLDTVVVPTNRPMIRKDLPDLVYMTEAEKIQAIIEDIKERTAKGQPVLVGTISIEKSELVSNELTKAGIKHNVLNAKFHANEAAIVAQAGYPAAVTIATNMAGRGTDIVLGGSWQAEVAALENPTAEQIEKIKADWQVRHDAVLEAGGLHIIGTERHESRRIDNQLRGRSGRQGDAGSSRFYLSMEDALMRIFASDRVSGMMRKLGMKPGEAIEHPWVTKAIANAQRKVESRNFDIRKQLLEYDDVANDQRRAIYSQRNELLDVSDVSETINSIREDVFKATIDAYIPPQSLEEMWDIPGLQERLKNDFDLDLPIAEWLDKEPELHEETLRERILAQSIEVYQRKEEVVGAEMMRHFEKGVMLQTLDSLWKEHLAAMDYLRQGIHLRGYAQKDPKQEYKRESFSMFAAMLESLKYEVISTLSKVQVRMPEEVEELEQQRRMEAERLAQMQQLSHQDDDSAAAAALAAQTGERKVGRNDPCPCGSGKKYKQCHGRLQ
Sequence of Sialic acid-binding Ig-like lectin 9 (Homo sapiens) (Q9Y336 whole entry): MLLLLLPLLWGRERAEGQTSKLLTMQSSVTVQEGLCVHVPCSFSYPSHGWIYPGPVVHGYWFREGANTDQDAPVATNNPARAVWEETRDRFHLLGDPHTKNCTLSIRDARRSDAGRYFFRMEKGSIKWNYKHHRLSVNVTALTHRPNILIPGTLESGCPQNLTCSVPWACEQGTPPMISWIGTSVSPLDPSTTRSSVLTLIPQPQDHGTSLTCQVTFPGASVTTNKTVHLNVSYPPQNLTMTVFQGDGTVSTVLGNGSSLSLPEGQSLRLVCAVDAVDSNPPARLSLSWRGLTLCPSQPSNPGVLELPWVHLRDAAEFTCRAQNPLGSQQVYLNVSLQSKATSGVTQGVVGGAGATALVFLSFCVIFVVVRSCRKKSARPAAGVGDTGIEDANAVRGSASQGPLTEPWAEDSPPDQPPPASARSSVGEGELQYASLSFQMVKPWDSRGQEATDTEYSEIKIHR

Row | Structure (SMILES) | Percent Effect [1] | Percent Effect [2] | Percent Effect [3] | Percent Effect [4] | Percent Effect (Trypanosoma cruzi) | Percent Effect [5] | Percent Effect [6] | Percent Effect (Homo sapiens) | Percent Effect [7] | Percent Effect [8] | Percent Effect [9]
1 | CSc1ncccc1C(=O)N1CCC(c2nc3c(C)cccc3[nH]2)CC1 | -5.33% | 20.8% | 6.84% | 10.4% | 3.83% | -5.52% | 16.1% | 3.12% | 7.53% | 13.6% | -10.4%
2 | COc1ccc(C2=CCN(C(=O)C3CC(=O)N(C4CC4)C3)CC2)cc1 (stereo not given) | -3.27% | -5.26% | 2.62% | -10.1% | -2.15% | 2.16% | 1.61% | 19.9% | 2.46% | -6.17% | -1.27%
3 | O=C(NCCc1ccccc1)C1CCC(Cn2cnnn2)CC1 (stereo not given) | -0.876% | -4% | 1.1% | 6.93% | -1.77% | -4.4% | 3.88% | -9.79% | 2.12% | 5.13% | 2.05%
4 | Cc1cc(NC(=O)CCc2ccsc2)n(C)n1 | -8.05% | 4.17% | -4.38% | -1.11% | -3.98% | 3.97% | 17.7% | -3.97% | 1.05% | 7.69% | -4.62%
5 | CCn1nc(C(C)C)cc1C(=O)NCCCOC | -2.71% | 6.94% | 0.234% | -3.62% | 6.51% | -1.77% | 14.7% | -30.8% | 4.21% | 12.8% | -4.31%
6 | COCCNC(=O)NCc1ccc(OC(C)C)c(F)c1 | -5.47% | 10.5% | -1.85% | 9.7% | 8.5% | -4.68% | 5.67% | 2.01% | 5.42% | 13.6% | 0.0512%
7 | CCN1CCCC(CNC(=O)C2(c3cccc(Cl)c3)CC2)C1 (stereo not given) | -4.26% | 6.33% | 0.975% | 3.63% | -5.85% | -2.8% | 14.6% | 8.9% | 7.29% | 15.2% | -13.8%
8 | CNc1cc(C2CCCN2Cc2ccccc2C(=O)O)ccn1 (stereo not given) | -4.24% | -6.76% | 3.65% | -0.354% | -1.19% | -0.696% | 7.33% | 7.54% | 8.6% | 11.7% | -11.7%
9 | Cc1cn2nc(N3CCCN(Cc4noc(C)n4)CC3)sc2n1 | -4% | 11.4% | 7.75% | 2.12% | -2.97% | 1.94% | 13.4% | 0.85% | 7.29% | 12.7% | -14.4%
10 | FC(F)(F)COCCN1CCCC(c2noc(C3CC3)n2)C1 (stereo not given) | -2.95% | 5.33% | -7.13% | 6.38% | 7.3% | -0.521% | 16.7% | 16.5% | 3.83% | 11.1% | 101%
11 | Cc1ccc(OCCCNC(=O)NC(C)c2nncn2C)cc1 (stereo not given) | -4.22% | 13% | 6.68% | -5.15% | 4.41% | 4.42% | 8% | -0.0367% | 7.62% | 18.8% | -17.6%
12 | CCCc1ncc(C(=O)N2CCOC(c3nc(C)n[nH]3)C2)s1 (stereo not given) | -2.75% | -3.8% | 4.69% | 3.58% | -6.46% | 7.1% | 5.66% | 11.7% | 1.04% | -2.53% | 9.76%
13 | CCN1CC2(CC1=O)CN(Cc1ccco1)CCN(C(=O)N(C)C)C2 (stereo not given) | -0.643% | 2.74% | 1.96% | 9.02% | -1.39% | 4.39% | 6.59% | -2.04% | 5.21% | 11.1% | 0.322%
14 | COc1ccc(C2Nc3ccccc3C3=NCCCN32)cc1OC (stereo not given) | -5.46% | -2.67% | 8.31% | -1.83% | -0.787% | -1.63% | -2.91% | 11.5% | 0% | 1.28% | -8.33%
15 | CCc1noc(CNc2ccc(F)cc2OCC2CC2)n1 | 0.992% | 18.9% | -7.79% | 18.2% | -1.54% | 7.14% | 9.83% | 10.8% | 1.59% | 12.2% | -3.79%
16 | CC(C)COCc1cncc2c1CCN(Cc1cnn(C)c1)C2 | -5.06% | 7.79% | 2.31% | 5.43% | -0.688% | -29% | 4.16% | -12.6% | 7.53% | 11.1% | 133%
17 | O=C(NCc1cc(=O)n2c(n1)CN(CC1CCOC1)CCC2)C1CC1 (stereo not given) | 0.233% | 2.74% | -1.09% | 5.91% | 6.35% | -0.399% | 6.76% | -4.97% | 3.12% | 11.1% | -3.69%
18 | CS(=O)(=O)CCSc1cccc(C#N)c1 | -3.18% | -4.17% | -4.21% | -5.6% | -0.291% | -0.442% | 7.72% | 7.41% | -1.05% | 0% | -0.524%
19 | Cc1ncsc1C(=O)N1CCCN(Cc2cscn2)CC1 | -2.64% | 5.2% | 1.53% | 0.904% | 3.82% | -1.9% | -3.8% | -3.73% | 6.67% | 9.41% | -14.3%
20 | CCC(C)N(C)CCNC(=O)NCc1cccc(-n2cncn2)c1 (stereo not given) | -5.23% | 5.41% | -2.01% | 27.3% | 4.59% | 0.248% | 9.87% | -1.6% | 2.15% | 6.17% | -12.3%
